The text below walks through data of PubChem BioAssay (Tox21).

A short description of experiment [1]: qHTS assay to identify small molecule antagonists of the thyroid receptor (TR) signaling pathway - cell viability counter screen (AID 743064). Also: nearly all actives have a fitted effect of over 50% in size. Also: potency is read from the fitted curve at half-maximal effect. In short, it runs like this: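 GH3.TRE-Luc rat pituitary cells dosed after 4 hr plating, co-stimulated with T3 at 1 nM final, incubated 23.5 h at 37 C. Viability measured in the same wells by CellTiter-Fluor fluorescence after 30 min further at 37 C.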
(In qHTS, concentration-response curves come from the screen itself.)

A short description of experiment [2]: qHTS assay to identify small molecule antagonists of the thyroid receptor (TR) signaling pathway (AID 743065). Also: nearly all actives have a fitted effect of over 55% in size. Also: potency is read from the fitted curve at half-maximal effect. In short, it runs like this: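 GH3.TRE-Luc rat pituitary cells (two TREs driving luciferase) were dosed with compound, then stimulated with 1 nM T3 (final) for 23.5 h at 37 C. ONE-Glo luminescence was the read-out, with CellTiter-Fluor fluorescence as the cytotoxicity counter-screen.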

Experiment [3] relates to thyroid hormone receptor (rat, GH3 cells). Nature of the experiment: qHTS assay to identify small molecule agonists of the thyroid receptor (TR) signaling pathway (AID 743066; calls by dose curve).
Experiment [4] concerns the target Estrogen receptor (Homo sapiens) (UniProt P03372). Nature of the experiment: qHTS assay to identify small molecule agonists of the estrogen receptor alpha (ER-alpha) signaling pathway (AID 743075; calls by dose curve;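 also: HEK293 GripTite cells with ER-alpha and UAS-driven beta-lactamase reporter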).
Experiment [5] has as its target Aromatase (Homo sapiens) (UniProt P11511). Nature of the experiment: qHTS assay to identify aromatase inhibitors (AID 743083). Also: nearly all actives have a fitted effect of over 55% in size. Also: potency is read from the fitted curve at half-maximal effect.
The target in experiment [6] is Aryl hydrocarbon receptor (Homo sapiens) (UniProt P35869). Description: qHTS assay to identify small molecule that activate the aryl hydrocarbon receptor (AhR) signaling pathway (AID 743085). Also: nearly all actives have a fitted effect of over 15% in size. Also: potency is read from the fitted curve at half-maximal effect.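 As to activation: HG2L7.5c1 human HepG2 liver cells with stably integrated DRE-driven firefly reporter.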 In short, it runs like this: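 HepG2 cells stably carrying a 20-DRE firefly luciferase reporter (HG2L7.5c1) treated with compound for 24 hr at 37C. Luciferase read by ONE-Glo luminescence, with CellTiter-Fluor viability read first.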

In experiment [7] the target is Peroxisome proliferator-activated receptor gamma (Homo sapiens) (UniProt P37231). Nature of the experiment: qHTS assay to identify small molecule agonists of the peroxisome proliferator-activated receptor gamma (PPARg) signaling pathway (AID 743094; active = well fitted activation curve with a large enough effect in the signal ratio in the repeat runs, not every such curve was filed as active; the % refers to the signal ratio). In short, it runs like this: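 GeneBLAzer PPARg UAS-bla HEK293H cells carrying a stably integrated beta-lactamase reporter were pre-incubated 5 h at 37C, then exposed to compounds in DMSO for 17 h at 37C; LiveBLAzer B/G FRET substrate was added for 1 h at room temperature and fluorescence read.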

Experiment [8] in a line: qHTS assay to identify small molecule antagonists of the peroxisome proliferator-activated receptor gamma (PPARg) signaling pathway - cell viability counter screen (AID 743194). Also: nearly all actives have a fitted effect of over 55% in size. Also: potency is read from the fitted curve at half-maximal effect. In short, it runs like this:
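Cytotoxicity counter screen in PPARg-bla HEK293H cells, same wells as reporter assay. Compounds plus 50 nM rosiglitazone (final) for 17 h at 37 C, then viability read by CellTiter-Glo luminescence.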

Experiment [9] can be described thus: qHTS assay for small molecule activators of the heat shock response signaling pathway (AID 743210; active = well fitted activation curve with a large enough effect in the signal ratio in the repeat runs, with a control signal flat, not every such curve was filed as active; the % refers to the signal ratio; also: potency is read from the fitted curve at half-maximal effect;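 as to activation: HeLa cells with beta-lactamase reporter driven by heat shock elements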). In a few lines: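 Quantitative high-throughput format using an engineered HeLa line in which heat shock response elements drive beta-lactamase; after 5 h with compound, cells received a B/G FRET substrate and fluorescence was read.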
Experiment [10] can be described thus: qHTS assay to identify small molecule antagonists of the estrogen receptor alpha (ER-alpha) signaling pathway - cell viability counter screen (AID 743074; calls by dose curve;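 also: HEK293 cells carrying ER-alpha-UAS-bla reporter stimulated with 17beta-estradiol; nearly all actives have a fitted effect of over 45% in size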; also: potency is read from the fitted curve at half-maximal effect).
Experiment [11] has as its target Estrogen receptor (Homo sapiens) (UniProt P03372). Nature of the experiment: qHTS assay to identify small molecule agonists of the estrogen receptor alpha (ER-alpha) signaling pathway using the BG1 cell line (AID 743079). Also: nearly all actives have a fitted effect of over 20% in size. The settings on record: BG1Luc4E2 cells, ERE-luciferase agonist, 22 h; activation: at 70.3 µM (top of the series).
Experiment [12] can be described thus: qHTS assay to identify aromatase inhibitors - cell viability counter screen (AID 743084).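 Also: cells stimulated with testosterone during compound exposure; nearly all actives have a fitted effect of over 55% in size.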 Also: potency is read from the fitted curve at half-maximal effect.
Experiment [13] is described as follows: qHTS assay for small molecule agonists of the antioxidant response element (ARE) signaling pathway - cell viability counter screen (AID 743203; calls by dose curve; also: nearly all actives have a fitted effect of over 55% in size; also: potency is read from the fitted curve at half-maximal effect). In short, it runs like this: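 CellSensor ARE-bla HepG2 cells, 2,000 per well, rested 5 hrs at 37C/5% CO2, then exposed to compound in DMSO for 16 hrs; viability read as CellTiter-Glo luminescence after 30 min at room temperature, in the reporter wells.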

Experiment [14] in a line: qHTS assay for small molecule activators of the heat shock response signaling pathway - cell viability counter screen (AID 743209). Also: nearly all actives have a fitted effect of over 50% in size. Also: potency is read from the fitted curve at half-maximal effect. In a few lines:
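CellSensor HSE-bla HeLa cells, plated overnight at 37 C/5% CO2, were exposed to compounds in DMSO for 5 h at 37 C. Viability was then read in the same wells by CellTiter-Glo luminescence after 30 min at room temperature.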

Experiment [15] can be described thus: qHTS assay to identify small molecule antagonists of the estrogen receptor alpha (ER-alpha) signaling pathway using the BG1 cell line (AID 743080; calls by dose curve;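 also: BG1 cells stimulated with 17beta-estradiol alongside compound; nearly all actives have a fitted effect of over 25% in size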). In short, it runs like this: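 Luminescence from a 4×ERE-luciferase reporter in BG1-Luc-4E2 cells served as read-out. Cells, pre-cultured 5 days in stripped-serum phenol-red-free medium, were exposed to compound with 17beta-estradiol co-stimulation for 21.5 h at 37 C.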

The nature of experiment [16]: qHTS assay to identify small molecule antagonists of the estrogen receptor alpha (ER-alpha) signaling pathway using the BG1 cell line - cell viability counter screen (AID 743081).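 Also: compound given together with 17beta-estradiol as the ER stimulus; nearly all actives have a fitted effect of over 45% in size.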
Experiment [17] can be described thus: qHTS assay for small molecule agonists of the antioxidant response element (ARE) signaling pathway (AID 743202; active = well fitted activation curve with a large enough effect in the signal ratio in the repeat runs, not every such curve was filed as active; the % refers to the signal ratio; also: potency is read from the fitted curve at half-maximal effect). In a few lines: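 Agonist mode reporter screen: HepG2 cells with ARE-controlled beta-lactamase are incubated with test compounds for 16 h at 37 C, and beta-lactamase activity is measured as fluorescence of cleaved B/G FRET substrate.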
Experiment [18] is described as follows: qHTS assay to identify small molecule that activate the aryl hydrocarbon receptor (AhR) signaling pathway - cell viability counter screen (AID 743086). Also: nearly all actives have a fitted effect of over 45% in size. Also: potency is read from the fitted curve at half-maximal effect. In a few lines: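 HepG2-AhR-luc (HG2L7.5c1) cells, 4000/well, treated 24 h at 37 C with compound; viability measured as CellTiter-Fluor fluorescence after 30 min in the same wells as the luciferase read.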

The target of experiment [19] is Peroxisome proliferator-activated receptor gamma (Homo sapiens) (UniProt P37231). Nature of the experiment: qHTS assay to identify small molecule antagonists of the peroxisome proliferator-activated receptor gamma (PPARg) signaling pathway (AID 743191; calls by dose curve; also: nearly all actives have a fitted effect of over 30% in size). In a few lines: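 GeneBLAzer PPARg UAS-bla HEK293H cells, 5 h post-plating, exposed to compounds 17 h at 37C. LiveBLAzer B/G FRET substrate added for 1 h at room temperature; beta-lactamase reporter read by fluorescence intensity.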

Records with an inconclusive call do not appear. Calls of active or inactive are those of the source. Unless noted, calls follow the shape of the dose curve; as a rule, active = well fitted curve in the direction sought with a large enough effect in the repeat runs; inconclusive = weak or mixed curves; inactive = no such curve, though single readings can be large; an effect the other way counts as inactive or inconclusive.

Aromatase (Homo sapiens), sequence (P11511 whole entry, looked up): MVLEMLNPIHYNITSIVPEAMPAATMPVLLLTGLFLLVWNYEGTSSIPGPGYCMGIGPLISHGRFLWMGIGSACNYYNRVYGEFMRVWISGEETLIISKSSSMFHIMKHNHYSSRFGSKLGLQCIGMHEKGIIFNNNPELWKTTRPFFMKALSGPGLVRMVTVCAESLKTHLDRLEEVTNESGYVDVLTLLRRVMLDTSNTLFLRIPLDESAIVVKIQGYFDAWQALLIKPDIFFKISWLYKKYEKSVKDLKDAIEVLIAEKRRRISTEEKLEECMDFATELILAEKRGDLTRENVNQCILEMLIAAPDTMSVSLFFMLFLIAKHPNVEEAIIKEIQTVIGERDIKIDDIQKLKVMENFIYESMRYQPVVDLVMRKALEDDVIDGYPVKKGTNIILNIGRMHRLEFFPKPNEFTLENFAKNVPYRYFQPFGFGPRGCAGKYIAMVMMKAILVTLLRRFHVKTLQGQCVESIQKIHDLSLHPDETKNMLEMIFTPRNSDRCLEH
Aryl hydrocarbon receptor (Homo sapiens), sequence (P35869 whole entry, looked up): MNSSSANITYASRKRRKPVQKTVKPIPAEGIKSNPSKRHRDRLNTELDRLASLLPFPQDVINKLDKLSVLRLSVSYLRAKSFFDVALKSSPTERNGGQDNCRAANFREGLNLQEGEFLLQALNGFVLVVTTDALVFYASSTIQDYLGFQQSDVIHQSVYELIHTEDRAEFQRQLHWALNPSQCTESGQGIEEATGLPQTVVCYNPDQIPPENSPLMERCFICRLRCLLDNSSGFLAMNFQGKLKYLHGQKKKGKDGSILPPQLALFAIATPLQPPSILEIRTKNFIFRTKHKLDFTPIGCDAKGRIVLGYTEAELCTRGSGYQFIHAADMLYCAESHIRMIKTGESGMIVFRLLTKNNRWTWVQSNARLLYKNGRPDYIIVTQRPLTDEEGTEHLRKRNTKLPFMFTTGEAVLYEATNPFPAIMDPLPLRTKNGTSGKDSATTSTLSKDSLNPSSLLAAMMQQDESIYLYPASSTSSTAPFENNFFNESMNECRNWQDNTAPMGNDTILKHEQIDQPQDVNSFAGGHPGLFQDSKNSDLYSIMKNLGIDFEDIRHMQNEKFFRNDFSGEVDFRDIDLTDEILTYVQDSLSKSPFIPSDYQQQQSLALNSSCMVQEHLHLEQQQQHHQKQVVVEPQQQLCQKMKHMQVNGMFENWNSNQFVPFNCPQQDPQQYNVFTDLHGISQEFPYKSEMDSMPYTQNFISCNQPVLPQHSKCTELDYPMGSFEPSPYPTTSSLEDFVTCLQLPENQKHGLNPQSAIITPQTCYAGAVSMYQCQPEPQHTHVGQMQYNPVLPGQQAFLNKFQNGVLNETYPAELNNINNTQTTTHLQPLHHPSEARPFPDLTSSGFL
Peroxisome proliferator-activated receptor gamma (Homo sapiens), sequence (P37231 whole entry, looked up): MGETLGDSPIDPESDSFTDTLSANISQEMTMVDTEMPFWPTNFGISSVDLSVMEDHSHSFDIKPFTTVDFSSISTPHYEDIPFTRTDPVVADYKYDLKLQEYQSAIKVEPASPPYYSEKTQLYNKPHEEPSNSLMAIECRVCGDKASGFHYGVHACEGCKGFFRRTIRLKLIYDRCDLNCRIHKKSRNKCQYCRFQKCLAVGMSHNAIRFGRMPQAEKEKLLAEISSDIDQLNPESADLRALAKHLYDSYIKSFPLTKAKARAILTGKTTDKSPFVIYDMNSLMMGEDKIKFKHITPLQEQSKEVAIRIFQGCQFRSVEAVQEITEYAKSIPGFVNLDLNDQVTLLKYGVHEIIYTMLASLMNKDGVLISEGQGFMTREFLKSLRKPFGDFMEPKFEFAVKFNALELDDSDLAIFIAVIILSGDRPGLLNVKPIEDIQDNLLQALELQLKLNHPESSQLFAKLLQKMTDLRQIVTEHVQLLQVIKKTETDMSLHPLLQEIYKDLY
Estrogen receptor (Homo sapiens), sequence (P03372 whole entry, looked up): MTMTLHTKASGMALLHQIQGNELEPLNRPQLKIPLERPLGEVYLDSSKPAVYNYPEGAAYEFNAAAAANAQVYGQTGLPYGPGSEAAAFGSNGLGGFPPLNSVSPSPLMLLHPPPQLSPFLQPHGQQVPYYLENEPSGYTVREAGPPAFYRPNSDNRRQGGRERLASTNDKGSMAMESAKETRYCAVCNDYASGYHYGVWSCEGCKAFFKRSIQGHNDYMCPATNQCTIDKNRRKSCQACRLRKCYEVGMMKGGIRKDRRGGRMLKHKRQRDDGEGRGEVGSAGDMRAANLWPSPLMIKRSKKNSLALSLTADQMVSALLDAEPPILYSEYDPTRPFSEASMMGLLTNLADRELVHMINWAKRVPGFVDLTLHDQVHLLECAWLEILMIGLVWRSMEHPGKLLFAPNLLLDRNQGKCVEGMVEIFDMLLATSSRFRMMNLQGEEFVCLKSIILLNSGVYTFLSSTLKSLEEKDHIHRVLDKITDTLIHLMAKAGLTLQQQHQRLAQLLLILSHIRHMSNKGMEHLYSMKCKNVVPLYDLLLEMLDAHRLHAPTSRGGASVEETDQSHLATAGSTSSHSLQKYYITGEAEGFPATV

As to `COc1ccccc1NC(=O)c1cc2ccccc2cc1O`, the Potency result in experiment [1], in experiment [4] and in experiment [7] was “inactive” each time. Also, the Potency is 17.2 µM (active) in experiment [2]; 24.3 µM (active) in experiment [5]; 3.06 µM (active) in [6]; 17.4 µM (active) in experiment [8]; 50.9 µM (active) in [9]. Also, in [3], the outcome was inactive.
In the case of `Cc1cccc(N(C)C(=S)Oc2ccc3c(c2)CCC3)c1`, the Potency result in experiment [1], in [2], in experiment [10], in [4], in experiment [11] and in experiment [5] was “inactive” each time. The Potency result in [12], in experiment [6], in [7], in experiment [8], in experiment [13] and in experiment [14] was “inactive” in each case. For the same molecule, in experiment [9], the Potency result is “inactive”. Besides, the call in experiment [3] was inactive.
As for `N#[N+]c1ccc2c(S(=O)(=O)[O-])cccc2c1O`, the Potency entry in experiment [1], in [2], in experiment [10], in experiment [4], in [15] and in experiment [16] was “inactive” throughout. The Potency result in experiment [5], in experiment [6], in experiment [7], in [8], in [17] and in experiment [13] was “inactive” in each case. For the same molecule, the Potency result in [14] and in experiment [9] was “inactive” in each case. The molecule was called inactive in [3].
As for `CC(CCC(=O)O)C(=O)O` (configuration not stated), the Potency entry in [1], in experiment [2], in experiment [10], in [16], in experiment [5] and in experiment [12] was “inactive” throughout. In addition, the Potency entry in experiment [6], in [18], in experiment [7], in experiment [19], in [8] and in [13] was “inactive” throughout. Also, the Potency entry in experiment [14] and in experiment [9] was “inactive” throughout. Further, the molecule was classed as inactive in [3].
Turning to `CCCCCCC(C)(C)C(=O)O`, the Potency entry in [1], in [2], in [4], in [11], in experiment [16] and in experiment [5] was “inactive” throughout. The Potency entry in [12], in [6], in experiment [18], in [7], in [19] and in experiment [17] was “inactive” throughout. In addition, the Potency result in [13], in experiment [14] and in experiment [9] was “inactive” each time. In experiment [3], the call was inactive.
Take `CCOC(=O)c1ccc(C#Cc2ccc3c(c2)C(C)(C)CCS3)nc1`: the Potency result in experiment [1], in experiment [2], in experiment [10], in [16], in [12] and in experiment [6] was “inactive” throughout. The Potency entry in experiment [18], in [8], in experiment [13] and in experiment [14] was “inactive” each time. The result in [3] was inactive. In experiment [17], the Potency was 26.6 µM (active).
Take `CCCCCCNC(=O)n1cc(F)c(=O)[nH]c1=O`: the Potency is 10.6 µM (active) in [1] and 2.66 µM (active) in experiment [2]. Moreover, the call in experiment [3] was inactive. The Potency result in experiment [10], in experiment [16], in experiment [5], in experiment [12], in experiment [6] and in [18] was “inactive” each time. For the same molecule, the Potency entry in experiment [8], in experiment [14] and in [9] was “inactive” in each case.
As to `CCCCCCCCCCCCCCN(CCO)CCO`, the Potency was 19.3 µM (active) in [1]; 17.2 µM (active) in experiment [2]; 54.9 µM (active) in experiment [10]; 27.3 µM (active) in experiment [5]; 43.3 µM (active) in [12]; 43.6 µM (active) in [8]. For the same molecule, the Potency in experiment [13] is 61.1 µM (active); in experiment [14], 24.5 µM (active). The result in experiment [3] was inactive. The Potency result in [16], in experiment [6] and in experiment [18] was “inactive” throughout.
As for `CC1CC(OC(=O)C(O)c2ccccc2)CC(C)(C)N1C` (configuration not stated), the Potency entry in experiment [1], in experiment [2], in experiment [10], in experiment [16], in [5] and in experiment [12] was “inactive” throughout. Moreover, the Potency result in [6], in [18], in [8], in [17], in [13] and in [14] was “inactive” in each case. For the same molecule, the Potency entry in experiment [9] is “inactive”. Besides, the molecule was classed as inactive in experiment [3].
`c1cc(N(CC2CO2)CC2CO2)ccc1Cc1ccc(N(CC2CO2)CC2CO2)cc1` (configuration not stated): the Potency in [1] is 13.7 µM (active); in experiment [2], 8.63 µM (active); in [5] it was 30.6 µM (active); in [12], 27.3 µM (active); in experiment [18], 54.5 µM (active). Further, in experiment [3], the call was inactive. Moreover, the Potency entry in experiment [10] and in experiment [14] was “inactive” in each case.
Turning to `O=C(Cn1ccnc1[N+](=O)[O-])NCCO`, the Potency entry in [1], in [2], in [4], in experiment [11], in experiment [16] and in experiment [5] was “inactive” each time. Further, the Potency result in experiment [12], in experiment [6], in experiment [18], in [7], in experiment [19] and in [8] was “inactive” in each case. In addition, the Potency result in [17], in [13], in experiment [14] and in [9] was “inactive” each time. Moreover, in experiment [3], the result was inactive.
As for `CCC(OCCCOC)OC(C)=O` (configuration not stated), the Potency result in experiment [1], in experiment [2], in experiment [10], in experiment [16], in [5] and in [12] was “inactive” throughout. In addition, the Potency entry in experiment [6], in experiment [18], in experiment [8], in experiment [17], in experiment [14] and in experiment [9] was “inactive” throughout. In experiment [3], the result was inactive.
As for `CC1=Nc2ccc3ccccc3c2C1(C)C`, the Potency result in experiment [1], in [2], in experiment [10], in experiment [4], in experiment [15] and in [16] was “inactive” each time. Further, the Potency entry in experiment [5], in [12], in experiment [6], in [7], in [19] and in experiment [8] was “inactive” in each case. Further, in experiment [14], the Potency entry is “inactive”. The molecule was classed as inactive in experiment [3]. For the same molecule, the Potency in experiment [18] was 54.5 µM (active).
For the molecule `Cc1ccc(OC(=O)c2ccccc2O)cc1`, the Potency result in experiment [1], in experiment [2], in experiment [10], in experiment [16], in experiment [5] and in experiment [12] was “inactive” throughout. The Potency result in experiment [6], in experiment [18], in experiment [7], in [19], in experiment [8] and in experiment [17] was “inactive” in each case. For the same molecule, the Potency result in experiment [14] and in experiment [9] was “inactive” in each case. Besides, the molecule was classed as inactive in experiment [3].
